In all, about 52,000 compounds went through this assay and about 1,700 (3.3%) were called active. This excerpt belongs to a sample that is enriched for actives. Values without a mark were called inactive. Rule as the data show it: active = survival mostly below about 52% (no sharp cut-off); inactive = mostly above about 56%.
System: Wild type
Test: growth inhibition of S. aureus wild type versus tarO mutant, primary screen, teichoic acid synthesis inhibitors, RN4220, OD600 (AID 463173)
Settings: S. aureus RN4220 wild type/DeltatarO growth, OD600, 18 h, stronger effect = lower value, screened at 18.75 µg/mL (by protocol)

SMILES	survival
S=c1nc[nH]c2c1[nH]c1ccccc12	98%
Clc1ccc(CCNC(c2cccc(Cl)c2)c2nnc(-c3ccccc3)o2)cc1 (configuration not stated)	5% (active)
O=C(NC1CC(=O)N(c2ccccc2)C1)c1ccc(S(=O)(=O)N2CCOCC2)cc1 (configuration not stated)	14% (active)
Cc1ccc(-n2ncc3c(NCCC4=CCCCC4)ncnc32)cc1C	131%
COc1ccc(-c2nc(CSCC(=O)N3CCN(c4ccccc4)CC3)c(C)o2)cc1	53%
CCOc1ccc(-c2nc(CSCC(=O)N3CCN(c4ccc(F)cc4)CC3)c(C)o2)cc1	113%
COc1cccc(CNC(=O)c2cc(S(=O)(=O)N3CCCCCC3)cn2C)c1	85%
CC(C)(C)C(=O)NCC(c1ccc2c(c1)OCO2)N1CCOCC1 (configuration not stated)	-2% (active)
C=CCn1c2ccccc2c2ccccc21	80%
Nc1ncnc2sc3c(c12)CCCC3	109%
COc1ccc(OC)c2sc(N3CCN(C(=O)c4ccco4)CC3)nc12	76%
CCOc1ccc(OCC)c(S(=O)(=O)N2CCC(C)CC2)c1	102%
CCOC(=O)C(Cc1ccccc1)N1C(=O)c2ccccc2C1=O (configuration not stated)	104%
CCOc1ccc(-c2nc(-c3ccccc3)c(-c3ccccc3)[nH]2)cc1OCC	163%
Cc1nc2nc(NCc3cccc(Cl)c3)[nH]n2c(=O)c1Cc1ccccc1	85%
COc1ccc(-c2nc3ccccc3n3c(-c4ccccc4)c4c(=O)n(C)c(=O)n(C)c4c23)cc1	80%
CCC(Sc1nnc(C)n2c1cc1occc12)C(=O)Nc1ccccc1OC (configuration not stated)	90%
CN1CCN(C(c2ccccc2Cl)c2sc3nc(-c4ccco4)nn3c2O)CC1 (configuration not stated)	129%
CCn1cc2nc(SCc3cccc(C(F)(F)F)c3)n(Cc3ccc(Cl)cc3)c(=O)c2n1	146%
COc1ccc(Cn2ccc3nc(C)c(C(=O)Nc4ccc(OC(F)(F)F)cc4)cc3c2=O)cc1	90%
CCCN(CCC)C(=O)Cn1c(=O)n(Cc2ccc(C(=O)NCCc3ccc(Cl)cc3)cc2)c(=O)c2ccccc21	113%
CCc1ccc(OC(C)C(=O)Nc2c(C(=O)c3ccccc3)oc3ccccc23)cc1 (configuration not stated)	13% (active)

SMILES	survival
CCN1CCN(c2cc(C)c3cc(NC(=O)/C=C/c4cccc(OC)c4OC)ccc3n2)CC1	83%
Cc1cc(Nc2cccc(F)c2)n2nc(-c3ccco3)nc2n1	69%
COc1ccc(CNc2oc(COc3cccc(C)c3)nc2C#N)cc1	63%
Cc1cccc(C(=O)Nc2ccccc2-c2nc(-c3ccccc3)no2)c1	86%
Cc1ccc(Cn2c(=O)c3ccccc3n3c(-c4ccccc4)nnc23)cc1	91%
Cc1ccccc1OCC(=O)Nc1ccc(-c2nc3ncccc3o2)cc1	69%
O=C(NCc1cccc(Cl)c1)c1cnc(N2CCCCC2)c2ccccc12	89%
Cc1ccc(C)c(NC(=O)N2CCC(CN3CCOCC3)CC2)c1	135%
Cc1ccc2nc3c(c(Nc4ccc(C)c(C)c4)c2c1)CCC3	39%
COc1ccc2c(c1)c(CC(=O)Nc1ccc(C(C)=O)cc1)c(C)n2C(=O)c1ccc(Cl)cc1	71%
COc1ccc(-c2nc(C)c(CCNS(=O)(=O)c3cc(Cl)ccc3Cl)s2)cc1	87%
CCN(Cc1ccccc1)S(=O)(=O)c1ccc(F)c(C(=O)Nc2ccc(C(C)C)cc2)c1	95%
CCOc1nc(-c2ccccc2)ccc1-c1noc(-c2ccc(C)cc2)n1	109%
CCOC(=O)c1cccc(NC(=O)CCc2c(C)nn(-c3ccc(N4CCCCC4)nn3)c2C)c1	95%
Cc1cc[n+](CC(=O)N2CCCCC2)cc1	116%
COc1ccc(NC(=O)CSc2nc(-c3ccccc3)nc3cc(=O)[nH]n23)cc1	73%
Cc1ccc(C(=O)Nc2ccccc2)cc1S(=O)(=O)Nc1ccccc1	70%
Cc1ccc(OCC(=O)Nc2ccc(S(=O)(=O)Nc3ncccn3)cc2)c(C(C)(C)C)c1	64%
Cc1cccc(Cc2c(C)nc3nc(SCc4ccccc4F)nn3c2C)c1	91%
CCSc1nc2ccc(C)cc2cc1C#N	111%
O=C1C2=C(Nc3ncnn3C2c2ccccc2)c2ccccc21 (configuration not stated)	114%
Cc1cc(C)cc(-n2cnc3cc(C(=O)NCCc4ccccc4)ccc32)c1	73%

SMILES	survival
CCc1ccc(OC(C)c2nc(-c3ccc(-n4cccc4)cc3)no2)cc1 (configuration not stated)	-4% (active)
CN(c1ccccc1)S(=O)(=O)c1ccc(NC(=O)c2nc(S(C)(=O)=O)ncc2Cl)cc1	2% (active)
O=C(Nc1ccccc1NC(=O)c1cccs1)c1cccs1	111%
COc1ccc(C(CC(=O)Nc2cc(OC)c(OC)c(OC)c2)N2Cc3ccccc3C2=O)cc1 (configuration not stated)	65%
Cc1ccc(OCC(=O)Nc2nnc(SCc3cc(=O)n4cc(C)ccc4n3)s2)cc1	1% (active)
Cc1ccc(C)c(OCCn2c(C3CC(=O)N(Cc4ccc(F)cc4)C3)nc3ccccc32)c1 (configuration not stated)	-16% (active)
CCN1CCOC(=O)C1CC(=O)Nc1ccc(Br)cc1 (configuration not stated)	38%
CC1CCCN(C(=O)CSc2c3c(nc4cc(Cl)ccc24)CCCC3)C1 (configuration not stated)	-1% (active)
Cc1cccc(N2CCN(C(=O)c3cnc4c(C)cccn4c3=O)CC2C)c1 (configuration not stated)	0% (active)
CCOC(=O)c1cc(-c2ccccc2)n(CCC(=O)NCCc2ccc(C)cc2)c1C	73%
CCCc1cc(=O)[nH]c(SCc2nc(-c3ccccc3)no2)n1	-2% (active)
Cc1ccc(C)c(N2CCN(S(=O)(=O)c3cc(-c4cc(C)no4)ccc3C)CC2)c1	73%
CCOC(=O)c1cccc(NC(=O)CCn2nc(C)c3c(C)n(-c4ccccc4)nc3c2=O)c1	73%
COc1ccc(OC)c(NC(=O)c2nc(SCc3ccc(F)cc3)ncc2Cl)c1	100%
Cc1ccc2oc(=O)n(CCCOc3ccc(Cl)cc3)c2c1	-9% (active)
COc1cc2ccccc2cc1C(=O)Nc1ccc2oc(-c3ccc(F)cc3Cl)nc2c1	69%
Cc1nc(-c2ccccc2)sc1CCNS(=O)(=O)c1ccccc1	69%
COc1ccc(C)cc1NC(=O)N1CCN(c2cc(-c3noc(C)n3)ccc2C)CC1	85%
CCc1cccc(CC)c1NC(=O)C(CC)n1nc(C)n2c(cc3cc(C)ccc32)c1=O (configuration not stated)	73%
COCCCNC(=O)CSc1nc2c(sc3ccccc32)c(=O)n1CCc1ccccc1	64%
Cc1ccc(-c2nc3cc(Cl)ccc3o2)cc1NC(=O)c1cc2ccccc2o1	72%
O=C(CSc1n[nH]c(-c2ccccc2)n1)NCCCc1ccccc1	69%

SMILES	survival
CCc1ccc(NC(=O)CN2CCSc3ccc(S(=O)(=O)N4CCCC4)cc32)cc1	-6% (active)
N#Cc1c(/N=C/N2CCCCC2)sc2c1CCCC2	89%
Cc1cc(OC(C)C(=O)Nc2c(C(=O)c3ccc(F)cc3)oc3ccccc23)ccc1Cl (configuration not stated)	68%
CCN(CC)c1ccc(C2Nc3ccccc3-c3cc(C)nn32)cc1 (configuration not stated)	-1% (active)
COCCCn1c(SCc2ccccc2F)nc2c(sc3ccccc32)c1=O	98%
O=C(Cn1ncn2nc(-c3cccs3)cc2c1=O)NCc1ccccc1Cl	94%
CCN1c2ccccc2-c2nc(SCC(=O)Nc3cc(OC)cc(OC)c3)ncc2S1(=O)=O	32%
COc1cccc(C(=O)Nc2ccccc2-c2nnc(-c3ccc(C(C)(C)C)cc3)o2)c1	71%
Cc1cc(SCC(=O)NCc2ccccc2)nc(=O)[nH]1	70%
Cc1ccc2cccc(NC(=O)COc3ccccc3Cl)c2n1	134%
Cc1cccn2c(=O)cc(COc3ccc(NC(=O)COc4ccc(F)cc4)cc3)nc12	69%
O=C(c1ccc2c(c1)N(Cc1ccc(Cl)cc1)C(=O)c1ccccc1S2(=O)=O)N1CCc2ccccc21	147%
CC(=O)Nc1ccc2nc(SCCOc3ccccc3Cl)sc2c1	9% (active)
CCOC(=O)c1c(Nc2cccc(C(=O)OC)c2)nnc(-c2ccccc2)c1-c1ccccc1	19%
O=C(CSc1ncc(S(=O)(=O)c2ccc(Cl)cc2)c(=O)[nH]1)Nc1cccc(C(F)(F)F)c1	78%
CCCCN(C)C(=O)c1ccc2c(c1)N(Cc1cccc(Cl)c1)C(=O)c1ccccc1S2=O (configuration not stated)	124%
Clc1ccc(CCNC(c2nnc(-c3ccccc3)o2)c2ccccc2Cl)cc1 (configuration not stated)	3% (active)
Cc1nc2c(C(=O)NCCc3ccc(Cl)cc3)cnn2c(C)c1Cc1ccc(F)cc1	73%
COc1ccc2c(c1)c(=O)c(C(=O)c1ccc(F)cc1)cn2CC(=O)Nc1ccc2c(c1)OCO2	91%
CC1CCc2c(sc3nnn(Cc4ccccc4)c(=O)c23)C1 (configuration not stated)	0% (active)
CCC(C)NC(=O)C1CCN(C(=O)c2ccc(-n3ccc4ccccc43)s2)CC1 (configuration not stated)	55%

From PubChem BioAssay AID463173 (ICCB-Longwood Screening Facility, Harvard Medical School, 2010)
